Source: PMC7862700, “An all-to-all approach to the identification of sequence-specific readers for epigenetic DNA modifications on cytosine”

Legend:
Assay in all cases: DAPPL (digital affinity profiling via proximity ligation, sequencing); 10 mM Tris-HCl pH 7.5, 50 mM NaCl, 1 mM DTT, 4% glycerol, room temperature, 30 min; GST-TFs on glutathione beads, 16-mer random dsDNA library, 0.1% formaldehyde crosslink after washing; high values mean tight binding
Conditions in all cases: protein: recombinant; tags: N-terminal GST; dsDNA, one strand shown
FLI1 = target: T1, FLI1 (Homo sapiens, UniProt Q01543 1-452)
T1 sequence: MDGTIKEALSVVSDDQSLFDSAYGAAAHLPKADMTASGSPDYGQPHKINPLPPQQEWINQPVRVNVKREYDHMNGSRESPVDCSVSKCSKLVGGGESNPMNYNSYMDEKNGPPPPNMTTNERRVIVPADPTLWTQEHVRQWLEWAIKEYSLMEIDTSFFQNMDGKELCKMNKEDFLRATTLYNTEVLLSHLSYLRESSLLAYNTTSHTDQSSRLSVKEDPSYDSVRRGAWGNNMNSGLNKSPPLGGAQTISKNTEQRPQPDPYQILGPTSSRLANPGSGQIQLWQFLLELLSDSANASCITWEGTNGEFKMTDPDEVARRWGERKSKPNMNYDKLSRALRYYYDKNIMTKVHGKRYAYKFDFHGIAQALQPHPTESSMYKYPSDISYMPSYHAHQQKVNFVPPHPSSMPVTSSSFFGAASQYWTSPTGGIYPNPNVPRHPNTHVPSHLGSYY
Method in brief: (§1)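 Human transcription factors carrying a GST fusion were produced in yeast, bound to glutathione beads, tagged with DNA barcodes and pooled together with a tag-only sample. Each pool was held with 200 nmole of a random double-stranded 16-mer DNA library in Tris/NaCl/DTT/glycerol buffer for 30 min at room temperature, then washed, crosslinked in 0.1% formaldehyde, proximity-ligated with BsaI/T4 ligase (1 h, 37 °C), PCR-amplified and sequenced on an Illumina NextSeq500. Binding signal is the read frequency of each hexamer for a given factor divided by its frequency in the tag-only sample.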

ELK1 = target: T2, ELK1 (Homo sapiens, UniProt P19419 1-428)
T2 sequence: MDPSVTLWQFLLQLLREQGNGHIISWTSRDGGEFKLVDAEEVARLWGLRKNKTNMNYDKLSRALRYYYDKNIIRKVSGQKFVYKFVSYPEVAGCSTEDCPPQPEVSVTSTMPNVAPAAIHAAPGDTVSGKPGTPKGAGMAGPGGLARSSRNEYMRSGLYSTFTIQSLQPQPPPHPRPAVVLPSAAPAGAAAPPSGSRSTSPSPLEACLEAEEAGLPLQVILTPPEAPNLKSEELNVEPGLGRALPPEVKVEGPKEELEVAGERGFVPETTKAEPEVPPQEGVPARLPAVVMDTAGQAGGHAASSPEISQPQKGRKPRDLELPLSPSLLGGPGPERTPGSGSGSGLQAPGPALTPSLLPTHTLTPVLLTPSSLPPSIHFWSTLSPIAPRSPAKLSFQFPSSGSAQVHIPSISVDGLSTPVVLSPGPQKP
Method in brief: as §1

GABPA = target: T3, GABPA (Homo sapiens, UniProt Q06546 1-454)
T3 sequence: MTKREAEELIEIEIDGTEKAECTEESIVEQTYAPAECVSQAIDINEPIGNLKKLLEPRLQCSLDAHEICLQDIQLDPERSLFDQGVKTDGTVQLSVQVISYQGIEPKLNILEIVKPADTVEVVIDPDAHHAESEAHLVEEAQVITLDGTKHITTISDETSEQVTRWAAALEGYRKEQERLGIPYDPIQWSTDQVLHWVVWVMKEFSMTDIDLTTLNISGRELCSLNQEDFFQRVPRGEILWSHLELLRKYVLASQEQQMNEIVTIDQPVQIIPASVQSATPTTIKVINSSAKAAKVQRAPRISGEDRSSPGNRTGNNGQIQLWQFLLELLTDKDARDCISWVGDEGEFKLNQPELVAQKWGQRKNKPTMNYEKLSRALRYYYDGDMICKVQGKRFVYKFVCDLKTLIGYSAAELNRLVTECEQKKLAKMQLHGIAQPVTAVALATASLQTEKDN
Method in brief: as §1

ERG = target: T4, ERG (Homo sapiens, UniProt P11308 1-479)
T4 sequence: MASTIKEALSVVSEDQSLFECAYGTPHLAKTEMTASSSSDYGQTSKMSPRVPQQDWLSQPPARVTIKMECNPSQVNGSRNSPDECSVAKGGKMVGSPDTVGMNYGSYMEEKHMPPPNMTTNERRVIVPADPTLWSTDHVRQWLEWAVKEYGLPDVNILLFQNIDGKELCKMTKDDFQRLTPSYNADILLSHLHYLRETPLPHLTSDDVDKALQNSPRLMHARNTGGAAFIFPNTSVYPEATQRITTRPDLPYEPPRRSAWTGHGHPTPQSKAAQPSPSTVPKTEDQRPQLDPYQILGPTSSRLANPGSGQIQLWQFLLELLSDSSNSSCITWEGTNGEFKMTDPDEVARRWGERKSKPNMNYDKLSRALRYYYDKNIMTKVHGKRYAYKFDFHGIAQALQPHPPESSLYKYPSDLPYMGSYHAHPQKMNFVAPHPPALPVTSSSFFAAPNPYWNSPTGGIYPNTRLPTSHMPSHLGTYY
Method in brief: as §1

ELF1 = ELF1 (Homo sapiens, UniProt P32519 1-619)
Method in brief: as §1

EHF = target: T5, EHF (Homo sapiens, UniProt Q9NZC4 1-300)
T5 sequence: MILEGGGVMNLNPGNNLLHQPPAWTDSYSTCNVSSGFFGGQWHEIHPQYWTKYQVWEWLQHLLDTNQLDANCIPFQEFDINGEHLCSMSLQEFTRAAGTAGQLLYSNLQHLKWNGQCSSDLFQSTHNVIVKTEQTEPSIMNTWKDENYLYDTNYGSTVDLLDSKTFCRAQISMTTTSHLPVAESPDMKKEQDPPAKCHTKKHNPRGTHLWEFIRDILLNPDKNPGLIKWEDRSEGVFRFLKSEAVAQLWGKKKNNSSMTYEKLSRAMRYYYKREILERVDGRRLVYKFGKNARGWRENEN
Method in brief: as §1

SPI1 = SPI1 (Homo sapiens, UniProt P17947 1-270)
Method in brief: as §1

SPIB = SPIB (Homo sapiens, UniProt Q01892 1-262)
Method in brief: as §1

ELK3 = target: T6, ELK3 (Homo sapiens, UniProt P41970 1-407)
T6 sequence: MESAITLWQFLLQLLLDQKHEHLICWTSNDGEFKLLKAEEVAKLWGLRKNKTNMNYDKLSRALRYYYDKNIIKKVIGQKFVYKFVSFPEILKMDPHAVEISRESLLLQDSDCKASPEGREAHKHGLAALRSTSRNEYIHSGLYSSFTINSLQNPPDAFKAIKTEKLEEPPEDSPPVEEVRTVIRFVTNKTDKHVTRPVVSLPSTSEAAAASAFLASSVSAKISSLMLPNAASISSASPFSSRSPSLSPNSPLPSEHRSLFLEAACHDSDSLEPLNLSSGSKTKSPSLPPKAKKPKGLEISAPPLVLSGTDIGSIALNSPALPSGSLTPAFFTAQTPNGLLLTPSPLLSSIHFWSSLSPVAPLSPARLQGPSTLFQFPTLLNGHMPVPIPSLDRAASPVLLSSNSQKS
Method in brief: as §1

Sequence of ELF1 (P32519 whole entry): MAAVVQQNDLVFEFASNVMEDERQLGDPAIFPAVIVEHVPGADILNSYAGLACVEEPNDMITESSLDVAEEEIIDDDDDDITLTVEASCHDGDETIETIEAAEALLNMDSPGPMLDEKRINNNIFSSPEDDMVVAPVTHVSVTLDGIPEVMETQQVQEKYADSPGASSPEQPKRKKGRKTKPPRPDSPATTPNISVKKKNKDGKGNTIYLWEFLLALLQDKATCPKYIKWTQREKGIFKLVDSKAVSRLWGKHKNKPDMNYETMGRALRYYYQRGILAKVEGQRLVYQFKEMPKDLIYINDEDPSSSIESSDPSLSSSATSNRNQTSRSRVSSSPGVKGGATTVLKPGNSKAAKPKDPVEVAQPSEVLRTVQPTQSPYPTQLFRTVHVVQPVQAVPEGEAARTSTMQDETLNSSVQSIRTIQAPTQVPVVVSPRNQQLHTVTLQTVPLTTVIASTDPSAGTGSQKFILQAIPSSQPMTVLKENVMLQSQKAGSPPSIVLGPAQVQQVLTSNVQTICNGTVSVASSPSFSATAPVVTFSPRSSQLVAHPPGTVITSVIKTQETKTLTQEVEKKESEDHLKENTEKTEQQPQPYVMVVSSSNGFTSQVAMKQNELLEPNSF
Sequence of SPIB (Q01892 whole entry): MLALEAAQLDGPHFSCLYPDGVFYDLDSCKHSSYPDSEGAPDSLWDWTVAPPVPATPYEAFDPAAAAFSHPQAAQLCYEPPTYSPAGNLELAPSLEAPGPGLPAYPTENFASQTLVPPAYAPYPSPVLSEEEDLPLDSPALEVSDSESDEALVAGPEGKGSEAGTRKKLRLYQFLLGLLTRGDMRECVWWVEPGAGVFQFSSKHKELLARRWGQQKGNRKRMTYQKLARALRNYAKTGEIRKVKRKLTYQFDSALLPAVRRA

Sequence | binding signal (FLI1) | binding signal (ELK1) | binding signal (GABPA) | binding signal (ERG) | binding signal (ELF1) | binding signal (EHF) | binding signal (SPI1) | binding signal (SPIB) | binding signal (ELK3)
CCCTAA | 1.16 fold enrichment (6-mer frequency, TF over GST control) | 1.19 fold enrichment (6-mer frequency, TF over GST control) | 1.15 fold enrichment (6-mer frequency, TF over GST control) | 1.17 fold enrichment (6-mer frequency, TF over GST control) | 1.25 fold enrichment (6-mer frequency, TF over GST control) | 1.24 fold enrichment (6-mer frequency, TF over GST control) | 1.2 fold enrichment (6-mer frequency, TF over GST control) | 1.29 fold enrichment (6-mer frequency, TF over GST control) | 1.28 fold enrichment (6-mer frequency, TF over GST control)
GTCACT | 1.1 fold enrichment (6-mer frequency, TF over GST control) | 1.07 fold enrichment (6-mer frequency, TF over GST control) | 1.08 fold enrichment (6-mer frequency, TF over GST control) | 1.13 fold enrichment (6-mer frequency, TF over GST control) | 1.1 fold enrichment (6-mer frequency, TF over GST control) | 1.15 fold enrichment (6-mer frequency, TF over GST control) | 1.19 fold enrichment (6-mer frequency, TF over GST control) | 1.21 fold enrichment (6-mer frequency, TF over GST control) | 1.06 fold enrichment (6-mer frequency, TF over GST control)
GTGTTC | 1.13 fold enrichment (6-mer frequency, TF over GST control) | 1.25 fold enrichment (6-mer frequency, TF over GST control) | 1.26 fold enrichment (6-mer frequency, TF over GST control) | 1.22 fold enrichment (6-mer frequency, TF over GST control) | 1.1 fold enrichment (6-mer frequency, TF over GST control) | 1.15 fold enrichment (6-mer frequency, TF over GST control) | 1.28 fold enrichment (6-mer frequency, TF over GST control) | 1.09 fold enrichment (6-mer frequency, TF over GST control) | 1.1 fold enrichment (6-mer frequency, TF over GST control)
TGCAAT | 1.18 fold enrichment (6-mer frequency, TF over GST control) | 1.21 fold enrichment (6-mer frequency, TF over GST control) | 1.15 fold enrichment (6-mer frequency, TF over GST control) | 1.09 fold enrichment (6-mer frequency, TF over GST control) | 1.18 fold enrichment (6-mer frequency, TF over GST control) | 1.12 fold enrichment (6-mer frequency, TF over GST control) | 1.19 fold enrichment (6-mer frequency, TF over GST control) | 1.16 fold enrichment (6-mer frequency, TF over GST control) | 1.19 fold enrichment (6-mer frequency, TF over GST control)
GATGCC | 1.45 fold enrichment (6-mer frequency, TF over GST control) | 1.36 fold enrichment (6-mer frequency, TF over GST control) | 1.38 fold enrichment (6-mer frequency, TF over GST control) | 1.41 fold enrichment (6-mer frequency, TF over GST control) | 1.32 fold enrichment (6-mer frequency, TF over GST control) | 1.41 fold enrichment (6-mer frequency, TF over GST control) | 1.35 fold enrichment (6-mer frequency, TF over GST control) | 1.26 fold enrichment (6-mer frequency, TF over GST control) | 1.38 fold enrichment (6-mer frequency, TF over GST control)
TACGGC | 1.18 fold enrichment (6-mer frequency, TF over GST control) | 1.25 fold enrichment (6-mer frequency, TF over GST control) | 1.23 fold enrichment (6-mer frequency, TF over GST control) | 1.24 fold enrichment (6-mer frequency, TF over GST control) | 1.18 fold enrichment (6-mer frequency, TF over GST control) | 1.2 fold enrichment (6-mer frequency, TF over GST control) | 1.18 fold enrichment (6-mer frequency, TF over GST control) | 1.25 fold enrichment (6-mer frequency, TF over GST control) | 1.16 fold enrichment (6-mer frequency, TF over GST control)
TACAAT | 1.29 fold enrichment (6-mer frequency, TF over GST control) | 1.28 fold enrichment (6-mer frequency, TF over GST control) | 1.32 fold enrichment (6-mer frequency, TF over GST control) | 1.29 fold enrichment (6-mer frequency, TF over GST control) | 1.3 fold enrichment (6-mer frequency, TF over GST control) | 1.38 fold enrichment (6-mer frequency, TF over GST control) | 1.25 fold enrichment (6-mer frequency, TF over GST control) | 1.26 fold enrichment (6-mer frequency, TF over GST control) | 1.21 fold enrichment (6-mer frequency, TF over GST control)
